Reference: PubChem BioAssay AID1347426 (Functional Genomics Laboratory (NCATS/FGL), 2020)
The whole screen tested about 31,000 sequences, of which about 1,400 (4.5%) were called active.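 Rule for the calls: active = median seed-adjusted z-score above 1 or below -1; inactive = the rest.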 The entries come from a sample that favours actives as a whole.

Assay: Novel Modifiers of Survival Motor Neuron (SMN) Protein: Gene Identification via Genome-wide siRNA Screen;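 note: luminescence tracks full-length SMN protein made from the SMN2 reporter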
Conditions: HEK293T SMN2-luciferase reporter, siRNA knockdown, 72 h; actives lie on both sides
Outline: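 HEK293T cells stably expressing an SMN2 splicing/cDNA-luciferase reporter were reverse-transfected with a druggable-genome siRNA library and read by luminescence at 72 hours; hits defined by MAD score above 1.0 or below -1.0.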
In the case of CAUUGGUUUUGAUGAGUAUTT against SNRPE, the median seed-adjusted z-score is reported as -2.77 (active). With UGAUAUUGCUUAGUCCAUUTT against PRLHR the median seed-adjusted z-score was 0 (inactive). In the case of CCGGAGAUGGAUGAAUCUATT against ICAM5, the median seed-adjusted z-score is reported as -1 (active). In the case of GCAUCAGGGUCAUGGUUCATT against SCNN1D, the median seed-adjusted z-score is reported as -1.8 (active). For CCACAUCUCUACUCGUGAATT against ULK4, the median seed-adjusted z-score was 0.0834 (inactive). With CAGUACAGGUUGAGUCAAATT against LRRFIP1 the median seed-adjusted z-score was -0.181 (inactive). With GGCGACUGUUUAUACAUGATT against ALDH7A1 the median seed-adjusted z-score was -0.406 (inactive). For GGACCUAGUGUGAGCAUAATT against COL14A1, the median seed-adjusted z-score was 0.19 (inactive). In the case of CGACAGUCUUGCUGAAAAATT against NOTO, the median seed-adjusted z-score is reported as -0.193 (inactive). With UCUUAUUUAUUCUACAUCCTT against TNFRSF6B the median seed-adjusted z-score was 0.0458 (inactive). With GCAUUAAUAACAUUACGUUTT against ZNF236 the median seed-adjusted z-score was 0.683 (inactive). For CAGUGCUCAUGGAACUCUUTT against HMGCS2, the median seed-adjusted z-score was -0.465 (inactive). With CAAGUACAAUACUAACUGUTT against ZNF280C the median seed-adjusted z-score was 0.336 (inactive). For GAGCGAGUCUACAAGUGUATT against REST, the median seed-adjusted z-score was 0.416 (inactive). In the case of ACUUCAACGUGACCACAGATT against PNPLA6, the median seed-adjusted z-score is reported as 0.309 (inactive). In the case of UUUCCAAACAAGUACCUAATT against CKS2, the median seed-adjusted z-score is reported as 0.0907 (inactive). For GAACUGUGCUGAUGUGAAATT against PATE1, the median seed-adjusted z-score was 1.21 (active). For GCAGAAUUGGAGACGGAAATT against DNALI1, the median seed-adjusted z-score was 0.699 (inactive). In the case of GAGUGACUGUAGAGCCUCATT against GCS1, the median seed-adjusted z-score is reported as 0.819 (inactive). For AAAAAUCGCUGGACAUGUATT against DNASE2B, the median seed-adjusted z-score was 0.86 (inactive). For AGGAAGAAUUUAAUCCUGATT against CYP26A1, the median seed-adjusted z-score was 0.0569 (inactive). In the case of GAUCGAUAUCUUUACAAGATT against SLK, the median seed-adjusted z-score is reported as 0.0479 (inactive). With GCUCAUCUGGAUAACCUGATT against ZNF513 the median seed-adjusted z-score was -0.0616 (inactive). In the case of CAUACUUUUUGGAUAGACATT against MTX1, the median seed-adjusted z-score is reported as -0.159 (inactive). In the case of ACUUCAACAUGACCAAAAATT against PPARD, the median seed-adjusted z-score is reported as 0.0283 (inactive). For GAUGUAUUGUUACUACCAATT against SCNN1G, the median seed-adjusted z-score was -0.616 (inactive). For GGAAACUCGUCGUUCAAUATT against IL13RA1, the median seed-adjusted z-score was 0.269 (inactive). In the case of CGAGCCACCGAGAAGAUAATT against ATAD3A, the median seed-adjusted z-score is reported as -0.283 (inactive). With GCUCUUCGGGAGAAUCUUUTT against CTNNAL1 the median seed-adjusted z-score was 0.229 (inactive). In the case of GGAAAUUACGGCUACAGAATT against AP1S3, the median seed-adjusted z-score is reported as 0.153 (inactive). In the case of GGCUUAUGGAGAUAUGAAUTT against PPFIA2, the median seed-adjusted z-score is reported as 0.176 (inactive). With GUUUUUGUCCUAGCCCAUATT against OTUD7A the median seed-adjusted z-score was -0.53 (inactive). With GGAGUAUAUUGAGUAUGGATT against CNOT1 the median seed-adjusted z-score was 1.2 (active). In the case of GAAGCACAUUGUUUCCAGATT against SERGEF, the median seed-adjusted z-score is reported as -0.308 (inactive). With UGAAUUACCUGGACCGUUUTT against CCND2 the median seed-adjusted z-score was -0.819 (inactive). In the case of GCAUGGAGCAGAUCGUGUUTT against ITPR3, the median seed-adjusted z-score is reported as -1.28 (active). With ACAGUUCUCUAUGACCUCATT against PLA2G4E the median seed-adjusted z-score was 0.266 (inactive). With CCUCAGAUCUGAUGUCCAATT against VPS4A the median seed-adjusted z-score was 0 (inactive). For GAGAAACUAGAAUACAGAATT against ADPRH, the median seed-adjusted z-score was -0.406 (inactive). For CGAUUCCAGCAGUAGCUCATT against AP3B2, the median seed-adjusted z-score was -2.45 (active). With AGGCCCUAGUGCUCAGAUATT against MMS19 the median seed-adjusted z-score was 0.0142 (inactive). In the case of GGCGGCAAGACGUAAGGAATT against SEMA3B, the median seed-adjusted z-score is reported as 0.000251 (inactive). For GGCAUUAUGUGAAGGCGAATT against SMC5, the median seed-adjusted z-score was 0.0666 (inactive). In the case of GCACAGGACAGACAGGCUATT against SRC, the median seed-adjusted z-score is reported as -0.0246 (inactive). In the case of GCAAGCAGGUUAUCAACGATT against FLII, the median seed-adjusted z-score is reported as -0.353 (inactive). For CAUGAACCCUUGGUAGAUATT against TBRG1, the median seed-adjusted z-score was -1.47 (active). With CGUGUUCCGAGAAAACGAATT against PLEKHM2 the median seed-adjusted z-score was 0.593 (inactive). For GCUCUAGGCUUCAAGGCAATT against CTSL3, the median seed-adjusted z-score was 1.07 (active). In the case of AGUUUGUGAUAUCAUGAGATT against FRMPD2, the median seed-adjusted z-score is reported as -0.329 (inactive). In the case of GGUGUAAUAAUGUCCUUUATT against SNRPF, the median seed-adjusted z-score is reported as -2.66 (active). In the case of GAGUCGGAGUCGAAGUAGATT against NKTR, the median seed-adjusted z-score is reported as -1.1 (active). In the case of GAGAAAGUGUGAACUUACATT against XRCC2, the median seed-adjusted z-score is reported as 0 (inactive). For CCUCAGUGUGGGUAUAAGATT against HIF1A, the median seed-adjusted z-score was 0.228 (inactive). With CAACCAAAGUCGAAUAUGATT against PLK1 the median seed-adjusted z-score was -2.57 (active).
